Compounds with a hit are over-represented: about 1.5% of the library has one in this group of screens.
IL2 activator = IL-2 activation; IL-2 activation reporter assay, cell-based qHTS; stimulated with anti-CD3/CD4/CD28 beads; in transgenic mouse T cells; activation, % (series mostly up to about 46 µM); hit rate 0.065% among 360,000; in the data active means activation above about 50%; inconclusive means mostly about 30% to 49%
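Using fluorescent plate cytometry, EGFP and DsRed are detected in transgenic mouse T cells stimulated 18 h at 37 degrees C with antibody-coated beads after 60 min compound pretreatment.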
Nrf2 activator = activators of Nrf2 (ARE) signaling. hit rate 0.31% among 410,000. Potency, µM (doses to about 46.1 µM), most hits filed as activators. AREc32 ARE-luciferase reporter (MCF7-derived line), luminescence, 24 h; further: nearly all actives have a fitted effect of over 65% in size
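Nrf2 activation is followed as ARE-luciferase induction in the AREc32 line after one day of compound treatment; luminescence is read with Steady-Glo.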
12-LOX inh = blocks human arachidonate 12S-lipoxygenase; P18054; purified 12hLO, xylenol orange hydroperoxide absorbance; Potency, µM (series often up to 108 µM), usual class: inhibitors; hit rate 1.1% among 580,000
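Purified human 12hLO at 150 nM in 25 mM Hepes, 0.01% Triton X-100, pH 7.0, preincubated 15 min at room temperature with compound. Reaction started with 40 uM arachidonic acid, 30 min at room temperature. Hydroperoxide measured by Fe-xylenol orange, 573/405 nm absorbance ratio.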
uPA generation = cell surface uPA generation inhibition; AID 540303; hit rate 0.31% among 330,000; cell surface uPA generation assay, qHTS; Potency, µM (series often up to 38.3 µM), actives largely listed as inhibitors; active means well fitted inhibition curve with a large enough effect; inconclusive means small, poorly fitted or top-dose-only effect; inactive means no such curve, though single readings can be large or run the other way; tested in mouse RAW 264.7 cells; further: nearly all actives have a fitted effect of over 55% in size
Integrin act MD = integrin-mediated muscular dystrophy alleviation activation; AID 624291; Potency, µM (highest dose often 38.3 µM), most hits filed as activators; hit rate 0.064% among 350,000; alpha7betagal myoblasts, beta-gal FDG fluorescence, 48 h; further: nearly all actives have a fitted effect of over 60% in size
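alpha7betagal+/- myoblasts (passage 13, 250/well) treated 48 h at 37C with compounds at 1:260 dilution of DMSO stock. Lysed, then beta-galactosidase activity read as FDG fluorescence (ex 480/em 540) after 30 min, with pre-read for autofluorescence.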
Numbers stand for hits; n = inactive; u = inconclusive; x = not tested or not shown; ! = a repeat was not active; [ ] = dose if it differs, or a comment. Unless noted, the call rests on the fitted dose curve; in most records, active means well fitted curve in the direction sought with a large enough effect; inconclusive means small, poorly fitted or top-dose-only effect, or another doubt; inactive means no such curve, though single readings can be large; an effect the other way counts as inactive or inconclusive.

SMILES	IL2 activator	Nrf2 activator	12-LOX inh	uPA generation	Integrin act MD
O=c1c2nc(OCc3ccc4c(c3)OCO4)ccc2ncn1-c1ccccc1	x	x	n	x	x
COc1ccc(-c2cc(C[C@@H]3CC[C@@H]4OC(=O)NC[C@H]4O3)no2)cc1	x	x	n	x	x
Cc1cc(Nc2ccccc2Cl)nc(-c2ccccc2O)n1	n	n	n	n	u
O=C(NCc1ccccn1)c1cc(-c2ccccc2)nc2ccccc12	n	n	n	n	n
Fc1ccc(-c2c[nH]c(=S)n2Cc2ccccc2)cc1	n	n	50.1µM	n	n
CCOc1ncccc1-c1nc(-c2cccs2)no1	n	10µM	n	n	n
O=C(NS(=O)(=O)c1ccccc1[N+](=O)[O-])c1ccccc1	n	n	11.2µM	n	n
O=C(NCCc1ccccc1F)N[C@@H](Cc1ccccc1)C(=O)O	n	n	u	n	n
CCc1nc(-c2c3n(c(=O)n(Cc4ccccc4C(F)(F)F)c2=O)CCCC3)no1	x	x	n	x	x
Cc1ccc(-n2nc3c([n+]2[O-])CCc2c-3no[n+]2[O-])cc1	n	2.2µM	n	n	n
CCNC(=S)NNC(=O)c1cc(-c2cccc(OC)c2)nc2ccccc12	n	n	n	n	n
COc1ccc(C(=O)N2CCCC3(C2)NC(=O)N(Cc2cccc(Cl)c2)C3=O)cc1 (configuration not stated)	x	x	n	x	x
Cc1ccc(-c2onc3ccc(-c4cc(C(=O)O)c5cc(Br)ccc5n4)cc23)cc1	x	x	7.94µM	x	x
CC(C)c1ccc(NC(=O)C(c2ccc3c(c2)OCO3)N2CCCCC2)cc1 (configuration not stated)	n	n	n	n	n
Cn1c(SCC(=O)Nc2nncs2)nnc1-c1ccccc1	x	x	n	x	x
CC(=O)C1=C(C)N(Cc2ccc(F)cc2)C(=S)NC1c1ccc(Br)cc1 (configuration not stated)	x	x	35µM	x	x
Cc1ccc(-n2ncc(C(=O)Nc3cc(Cl)cc(Cl)c3)c2C2CCNCC2)cc1C	n	n	u	11µM	n
COc1ccc(-c2cc(C(=O)N3CCCC3)c3ccccc3n2)c(OC)c1	x	x	18µM	x	x
COc1cc(C(=O)/C=C/c2cc(Br)c(O)c(OC)c2)ccc1OCC(=O)O	x	x	10µM	x	x
Nc1cc(C(=O)OCc2cccc(F)c2F)ccc1Cl	x	x	n	x	x
Nc1ccc(O)cc1C(=O)OCC(=O)c1ccc(C2CCCCC2)cc1	n	n	11.2µM	n	n
CC1(C)CC(=O)C(N=Nc2cccc([N+](=O)[O-])c2)=C(O)C1	n	n	u	n	n
CCC(C)Nc1nc(-c2c[nH]c3ccccc23)cs1 (configuration not stated)	n	n	50µM	n	n
O=C(Cc1ccsc1)N1CCC(Cc2nc(-c3ccc(F)cc3)no2)CC1	x	x	n	x	x
O=C(c1cncc(Br)c1)n1ccccc1=NC1CCCCC1	x	x	n	x	x
SMILES	IL2 activator	Nrf2 activator	12-LOX inh	uPA generation	Integrin act MD
COc1nccc(N2CCC(CC(=O)N(C)CCCc3c(C)nn(C)c3C)CC2)n1	x	x	n	x	x
C/C(=N\NC(=S)NCc1ccccc1)c1ccc2c(c1)OCCO2	n	n	35µM	n	n
Cc1ccn2cc(-c3cccc(NC(=O)CCC(=O)O)c3)nc2c1	n	n	u	3.55µM	n
O=C1CC(c2ccccc2)c2ncn(-c3cc(F)ccc3F)c2N1 (configuration not stated)	x	x	5µM	x	x
CC(=O)NC1(C)CCN(Cc2cnc(-c3cccc(C(F)(F)F)c3)s2)CC1	x	x	28µM	x	x
CN(C)c1cccc(C(=O)NNc2c(Cl)cc(Cl)cc2Cl)c1	x	x	5.01µM	x	x
COc1ccccc1C#CC1=CC(=O)C[C@H](c2ccc(F)cc2)C1	n	u	u	x	n
COC(=O)[C@@H](C)NC(=O)[C@H]1CN(C(=O)c2cccnc2)CCN1C(=O)c1cccs1	x	x	n	x	x
CCOC(=O)C1=C(NC(=S)NC(=O)c2ccccc2)c2ccccc2CC1C(C)C (configuration not stated)	n	n	u	n	n
CCOc1ccc(C=Nc2ccc(N(C)C)cc2)cc1	x	x	31.6µM	x	x
COc1ccc(-n2nc(C3CCCN(C(=O)C4CC4)C3)[nH]c2=O)cc1 (configuration not stated)	x	x	18µM	x	x

Screening data: PubChem, National Center for Advancing Translational Sciences (NCATS)
